Bioassay records: PubChem, The Scripps Research Institute Molecular Screening Center
DAX1 inh-1 = DAX1 (NR0B1) inhibitors on StAR promoter, primary screen, cell-based, luminescence, SF-1 (NR5A1), full-length DAX-1; HEK293T StAR-luciferase reporter, SF-1/DAX-1 repression relief; inhibition, % at 6.8 µM; hit rate 1.1% among 370,000; AID 652010, 2013;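 active means inhibition above the mean over all tested compounds plus 3 SD, cut at about 3.6% in these data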;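 further: higher inhibition means more luminescence from relief of DAX-1 repression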
SMARCA2 act = SMARCA2 (BRM) function activators, primary screen, cell-based, luminescence, high throughput; AID 652017, 2013; MG213 cells, MMTV-luciferase reporter, dexamethasone, overnight; activation, % at 9.1 µM; hit rate 1% among 370,000; in the data active means activation above about 7.8%
ssDAF-12 act = S. stercoralis DAF-12 nuclear receptor activators, primary screen, cell-based, luminescence, HEK293, GRIP1 co-expression, lit1-tk-luc | hit rate 1% among 370,000 | HEK293 ssDAF-12/GRIP1 lit1-tk-luc reporter; % of 3 µM dafachronic acid response | AID 652126, 2013 | Nuclear hormone receptor DAF-12 (Strongyloides stercoralis) | activation, % at 6.8 µM;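 active means activation above the mean over all tested compounds plus 3 SD, cut at about 0.9% in these data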
hgDAF-12 ag = H. glycines DAF-12 receptor agonists, primary screen, cell-based, luminescence, HEK293, GAL4 fusion, UAS-luciferase | AID 687014, 2013 | Nuclear hormone receptor DAF-12 (Heterodera glycines), GAL4 fusion | hit rate 1.8% among 370,000 | HEK293 GAL4-hgDAF12 UAS-luciferase reporter, agonist luminescence; normalized to butyrate control | activation, % at 6.8 µM;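 active means activation above a cutoff set at the mean of all screened compounds plus 3 SD, cut at about 10% in these data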
hcDAF12 agonist = H. contortus DAF-12 nuclear receptor activators, primary screen, cell-based, luminescence, HEK293, lit1-tk-luc reporter; AID 652067, 2013; hit rate 1.4% among 370,000; HEK293 hcDAF-12 lit1-tk-luc reporter; 0% DMSO, 100% Δ7-dafachronic acid; activation, % at 6.8 µM;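 active means activation above the mean of all tested compounds plus 3 SD, cut at about 5.5% in these data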
DAX1 inh-2 = DAX1 (NR0B1) inhibitors, primary screen, cell-based, HEK293, Gal4-DAX1, luciferase luminescence; Nuclear receptor subfamily 0 group B member 1 (Homo sapiens), P51843; HEK293 Gal4-DAX1 luciferase reporter; inhibition, % at 6.75 µM; hit rate 0.99% among 340,000;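 active means inhibition above the mean over all tested compounds plus 3 SD, cut at about 4.2% in these data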;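 further: inhibition shows as a rise in luminescence from relieved DAX1 repression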
Target sequence (P51843 207-470 limits assumed): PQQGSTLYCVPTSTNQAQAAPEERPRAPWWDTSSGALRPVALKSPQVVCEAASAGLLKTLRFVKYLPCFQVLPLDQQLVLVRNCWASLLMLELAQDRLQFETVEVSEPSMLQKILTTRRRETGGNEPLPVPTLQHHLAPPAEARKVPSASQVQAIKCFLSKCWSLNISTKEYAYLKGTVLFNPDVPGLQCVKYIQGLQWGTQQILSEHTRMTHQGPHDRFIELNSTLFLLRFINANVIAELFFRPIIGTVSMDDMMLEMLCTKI
A number is an active result. This is a sample that favours compounds with a hit; in the whole collection about 4.8% have one here.

C[n+]1cc(C(O)(c2ccccc2)c2ccccc2)n2ccccc21 was read as ssDAF-12 act inactive, hgDAF-12 ag inactive and hcDAF12 agonist inactive.
Screening CCOC(=O)C1CCN(C(=O)C(C)(C)NC(=O)Nc2ccc3c(c2)CCC3)CC1 returned ssDAF-12 act inactive, hgDAF-12 ag inactive and hcDAF12 agonist inactive.
Screening COc1ccc(C(=O)c2c3ccccc3[n+]([O-])n2CCC(N)=O)cc1 returned DAX1 inh-1 inactive, SMARCA2 act inactive, ssDAF-12 act inactive, hgDAF-12 ag inactive, hcDAF12 agonist inactive and DAX1 inh-2 inactive.
For COC(=O)C1CN(C2CC2)CCS(=O)(=O)N1Cc1cn(Cc2ccc(Cl)cc2)nn1 (stereo not given) the results were DAX1 inh-1 inactive, SMARCA2 act inactive, ssDAF-12 act inactive, hgDAF-12 ag inactive and hcDAF12 agonist inactive.
`Cc1cccc(NC(=O)CCc2nc3sc4c(c3c(=O)[nH]2)CCCC4)c1` gave DAX1 inh-1 inactive, SMARCA2 act inactive, ssDAF-12 act inactive, hgDAF-12 ag inactive, hcDAF12 agonist inactive and DAX1 inh-2 inactive.
CCCCN1CCC(COC(=O)c2cc(Cl)c(N)c3c2OCCO3)CC1 was read as DAX1 inh-1 4.5, SMARCA2 act inactive, ssDAF-12 act inactive, hgDAF-12 ag inactive, hcDAF12 agonist inactive and DAX1 inh-2 inactive.
CCCc1nnc(NC(=O)CCC(=O)N2CCN(S(=O)(=O)c3ccc(C)cc3)CC2)s1 was read as DAX1 inh-1 inactive, SMARCA2 act inactive, ssDAF-12 act 1.1, hgDAF-12 ag inactive, hcDAF12 agonist inactive and DAX1 inh-2 inactive.
Screening Cc1ccc(N=Nc2c(C)[nH]n(C(N)=S)c2=O)cc1 returned DAX1 inh-1 inactive, SMARCA2 act inactive, ssDAF-12 act 1.0, hgDAF-12 ag inactive, hcDAF12 agonist inactive and DAX1 inh-2 inactive.
Screening Cc1cccc(C)c1NC(=O)CN1CCCC1 returned DAX1 inh-1 inactive, SMARCA2 act inactive, ssDAF-12 act inactive, hgDAF-12 ag inactive, hcDAF12 agonist inactive and DAX1 inh-2 4.5.
Cc1cc(C(=O)COC(=O)C23CC4CC(CC(O)(C4)C2)C3)c(C)n1C was read as DAX1 inh-1 inactive, SMARCA2 act inactive, ssDAF-12 act inactive, hgDAF-12 ag 11, hcDAF12 agonist inactive and DAX1 inh-2 4.5.
For O=C1CC(c2ccc(S(=O)(=O)NCc3ccccc3)cc2)CN1 (stereo not given) the results were DAX1 inh-1 inactive, SMARCA2 act inactive, ssDAF-12 act inactive, hgDAF-12 ag inactive, hcDAF12 agonist inactive and DAX1 inh-2 5.6.
Screening COc1ccc(OCc2cc(C(=O)N[C@H]3CCCCNC3=O)no2)c(Cl)c1 returned DAX1 inh-1 3.6, SMARCA2 act inactive, ssDAF-12 act inactive, hgDAF-12 ag inactive, hcDAF12 agonist inactive and DAX1 inh-2 inactive.
`CCc1cccc2c(=O)c(C(=O)N3CCCCCC3)c[nH]c12` gave DAX1 inh-1 inactive, SMARCA2 act inactive, ssDAF-12 act inactive, hgDAF-12 ag inactive, hcDAF12 agonist inactive and DAX1 inh-2 inactive.
For CCOC(=O)Cc1nnc(NC(=O)COc2ccc(OC)cc2)s1 the results were DAX1 inh-1 inactive, SMARCA2 act inactive, ssDAF-12 act inactive, hgDAF-12 ag inactive, hcDAF12 agonist inactive and DAX1 inh-2 4.7.
O=C(O)c1ccc(N=NN2CCCCCC2)cc1 was read as DAX1 inh-1 inactive, SMARCA2 act inactive, ssDAF-12 act inactive, hgDAF-12 ag 11, hcDAF12 agonist inactive and DAX1 inh-2 inactive.
`CC(=O)Nc1ccc(-c2cc(N)n(-c3ccccc3)n2)cc1` gave DAX1 inh-1 3.9, SMARCA2 act inactive, ssDAF-12 act inactive, hgDAF-12 ag 11.3, hcDAF12 agonist inactive and DAX1 inh-2 inactive.
Screening O=C(NC1CCN(Cc2ccccc2)CC1)C1CCN(c2nnc(-n3cccc3)s2)CC1 returned DAX1 inh-1 inactive, SMARCA2 act inactive, ssDAF-12 act inactive, hgDAF-12 ag inactive, hcDAF12 agonist inactive and DAX1 inh-2 inactive.
